PfHsp90 yeast 2: growth inhibition of yeast expressing Plasmodium Hsp90. S. cerevisiae expressing PfHsp90, BacTiter-Glo ATP, 48 h; yeast lacking PDR1 and PDR3 efflux regulators. inhibition, % at 9.4 µM. 0.32% of 310,000 active;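 active = every replicate shows inhibition above about 80%, whatever the replicate mean, limit read from the data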;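 note: 0% = DMSO neutral controls and 100% = 20 µM radicicol positive controls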
NLRP3 yeast inh: inhibitors of NALP3 inflammasome in yeast; 0.39% of 330,000 active; inhibition, % at 10 µM; Yeast reconstituted NLRP3/ASC/caspase-1, beta-gal luminescence, 24 h;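 active = inhibition of 50% or more; inactive = inhibition below 50%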;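 note: plate controls were induced DMSO wells for no effect and uninduced yeast grown without galactose for full effect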
tim23-1 inh: inhibits growth of tim23-1 mutant yeast | AID 463212 | 1.3% of 330,000 active | inhibition, % at 20 µM | S. cerevisiae tim23-1 growth, BacTiter-Glo luminescence, 24 h;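 active = growth inhibition of the mutant yeast at or above 50%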;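 note: temperature-sensitive mutant grown at 25 °C; plate controls were DMSO-treated mutant yeast for no effect and medium wells lacking yeast for full effect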
TIM10 inh: TIM10 yeast growth inhibition; S. cerevisiae TIM10 strain growth, BacTiter-Glo luminescence, 24 h; inhibition, % at 10 µM; 1.4% of 330,000 active;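 active = inhibition of 40% or more at the single tested concentration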;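 note: wild-type TIM10 isogenic control strain grown at permissive 25 °C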
NALP1 inh: inhibitors of NALP1 inflammasome in yeast. S. cerevisiae NALP1/ASC/caspase-1 growth, X-gal OD620, 72 h. inhibition, % at 10 µM. 0.61% of 280,000 active. AID 2071; in the data active = inhibition mostly above about 24%, no sharp cut-off; inactive = mostly below about 32%
tim10-1 inh: growth inhibitors of tim10-1 mutant yeast; S. cerevisiae tim10-1 ts strain growth, BacTiter-Glo, 24 h; inhibition, % at 20 µM; 2.2% of 330,000 active; AID 463190;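 active = inhibition of at least 40%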;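 note: mutant grown at 25 °C; 0% = DMSO wells with yeast and 100% = wells holding no yeast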
tim10-1 conf: confirmation of tim10-1 mutant yeast growth inhibitors. shares compounds with tim10-1 inh. S. cerevisiae tim10-1 ts strain growth, BacTiter-Glo, 24 h. inhibition, % at 20 µM. 56% of 7,400 active;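 active = inhibition of yeast growth at or above a set limit in either of two repeat tests at 20 µM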;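 note: tim10-1 mutant grown at permissive 25 °C to find synthetic lethal compounds; 0% = DMSO yeast wells and 100% = medium wells without yeast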
TIM10 conf: confirmation of TIM10 yeast growth inhibitors. 63% of 4,600 active. shares compounds with TIM10 inh. S. cerevisiae tim10 strain growth, BacTiter-Glo luminescence, 24 h. inhibition, % at 10 µM;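 active = inhibition of yeast growth at or above a set limit in either of two replicates at 10 µM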;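 note: this counterscreen used the strain with wild-type TIM10; 0% = yeast with DMSO and 100% = medium wells lacking yeast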
tim23-1 conf: confirmation of tim23-1 mutant yeast growth inhibitors; shares compounds with tim23-1 inh; S. cerevisiae tim23-1 growth, BacTiter-Glo luminescence, 24 h; inhibition, % at 20 µM; 83% of 4,400 active; AID 463218;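 active = inhibition above about 39% in either of two replicate wells at 20 µM, limit read from the data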;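 note: temperature-sensitive tim23-1 mutant grown at 25 °C; 0% = DMSO wells with yeast and 100% = medium wells without yeast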
* hit, by the source's call; nt = not tested or not shown. This is a sample that favours compounds with a hit; in the whole collection about 4.1% have one here.

SMILES	PfHsp90 yeast 2	NLRP3 yeast inh	tim23-1 inh	TIM10 inh	NALP1 inh	tim10-1 inh	tim10-1 conf	TIM10 conf	tim23-1 conf
O=C(NC1=NCCS1)C12CC3CC(C1)CC(C(=O)NC1=NCCS1)(C3)C2	18.0	11.2	4.4	-5.1	-8.5	-11.3	nt	nt	nt
CC1=CC(C)(C)N2C(=O)C(=O)c3cc(OC(=O)c4ccco4)cc1c32	15.0	7.6	68.5*	34.5	-7.1	51.2*	36.2*	nt	1.2
Brc1cccc(C2Nc3cccc4cccc(c34)N2)c1	19.2	16.9	31.3	19.2	nt	24.0	nt	nt	nt
Cc1nc2c(ccc3nc(NC(=O)C4CC4)sc32)s1	nt	-31.7	68.0*	65.1*	7.3	52.7*	53.5*	53.7*	71.3*
Cc1cc(C)c2cc(C=O)c(Cl)nc2c1	-6.6	16.9	67.3*	51.0*	-4.9	45.1*	39.6*	31.8*	77.8*
Cc1ccc(-c2cc3nc(C)cc(NCc4ccco4)n3n2)cc1	3.0	21.9	57.9*	28.8	-5.3	41.4*	38.5*	nt	54.7*
CCOC(=O)N1CCN(S(=O)(=O)c2ccc3c(c2)CCN3C(=O)C2CCC2)CC1	12.8	10.3	-46.3	46.9*	-14.2	56.5*	53.3*	-20.5	nt
COc1ccc(-c2cc(C(=O)N3CCN(c4ccccc4F)CC3)c3ccccc3n2)c(OC)c1	103.7*	20.6	57.0*	38.9	-1.7	53.9*	57.6*	nt	57.7*
CCN(CC)CCn1c2ccccc2c2cnc(N)c(C#N)c21	-44.9	9.6	41.3	85.9*	5.2	67.1*	72.8*	85.5*	nt
Cc1ccc(/C(N)=N/OC(=O)c2cc(-c3ccccc3)nc3ccccc23)cc1	-17.5	0.7	83.9*	86.5*	15.6	69.6*	64.5*	85.8*	80.0*
COCCn1c(SCC(=O)NC2CCCC2)nnc1-c1ccco1	-10.9	13.7	2.3	-15.7	0.4	12.3	nt	nt	nt
N#Cc1c(-c2ccc(F)cc2)cc(-c2cccnc2)nc1N	3.6	2.4	-17.0	-20.6	14.6	15.1	nt	nt	nt
COc1cc(/C=C2\SC(c3ccc(C)cc3)=NC2=O)cc(OC)c1O	-16.7	5.6	53.1*	44.2*	34.0	54.5*	37.5*	39.9*	48.7*
Cc1nn2c(NCc3ccccn3)cc(C(C)C)nc2c1-c1ccccc1	5.0	11.9	60.1*	63.9*	-6.7	45.3*	48.8*	68.0*	60.5*
CN(C)c1ccc(/C=N\NC(=S)SCN2C(=O)C3CCC(C)(C2=O)C3(C)C)cc1 (stereo not given)	-20.8	8.6	53.2*	53.1*	1.3	61.0*	52.1*	-20.1	46.7*
C[C@@]12CCC=C[C@H]1[C@H](c1ccccc1Br)N(Cc1ccccc1)C2=O	-27.9	nt	62.9*	40.2*	nt	42.7*	51.1*	47.6*	54.6*
O=C(CCN1C(=O)c2ccccc2C1=O)Nc1ccccc1C(F)(F)F	18.9	-1.9	18.3	10.3	7.3	-15.8	nt	nt	nt
CCC(=O)Oc1oc(-c2ccccc2)nc1C=Nc1ccccc1OC	2.7	-10.6	52.6*	39.9	5.1	49.6*	36.5*	nt	70.2*
Cc1c(NC(=O)c2cc(-c3cccc(Cl)c3)on2)c(=O)n(-c2ccccc2)n1C	6.8	14.0	14.5	14.3	4.6	-8.5	nt	nt	nt
Cc1oc2c(c1C(=O)O)C(=O)c1ccccc1C2=O	-14.1	3.1	15.2	13.5	6.4	4.6	nt	nt	nt
Cc1csc2nc(O)c(C(=O)NC3CCCCC3)c(=O)n12	-118.3	30.3	73.8*	14.1	nt	40.1*	9.9	nt	55.6*
COc1ccc(CCn2c(N)c(C(=O)NCc3ccco3)c3nc4ccccc4nc32)cc1	-3.3	2.4	4.8	20.8	24.7	29.0	nt	nt	nt
CNC(=O)c1c(NC(=O)C2=COCCO2)sc2c1CCC(C)C2 (stereo not given)	-25.1	9.1	55.6*	30.7	-0.1	51.4*	23.4	nt	49.5*
CCOC(=O)c1c(C)[nH]c2cc(Br)c(O)cc12	nt	-3.4	26.6	25.5	24.5	23.4	nt	nt	nt
C=CC(=O)N=c1sc2ccccc2n1-c1ccccc1	-16.9	28.0	52.9*	33.0	-19.6	50.9*	25.0	nt	14.9
SMILES	PfHsp90 yeast 2	NLRP3 yeast inh	tim23-1 inh	TIM10 inh	NALP1 inh	tim10-1 inh	tim10-1 conf	TIM10 conf	tim23-1 conf
CC(C)OC(=O)CSc1nc2cccnc2n1C1CCCCC1	-2.3	-4.4	14.0	10.5	18.9	40.0	15.1	nt	nt
COc1ccc(N(C)C(=O)Cc2c(C(=O)O)n(C)c3ccccc23)c(OC)c1	-8.3	3.6	14.1	12.5	3.1	-0.1	nt	nt	nt
COC(=O)/C(=C/c1cccnc1)NC(=O)c1ccccc1	-36.2	14.3	1.4	7.4	20.1	-7.1	nt	nt	nt
Cn1cnc2ncnc(Oc3ccc(Br)cc3)c21	0.3	nt	nt	nt	nt	nt	nt	nt	nt
COc1cccc(NC(=O)C2CC(=O)n3cnnc3S2)c1 (stereo not given)	12.7	13.3	60.7*	41.0*	15.9	43.1*	33.0*	11.5	58.8*
S=c1[nH]c2ccc3ccccc3c2[nH]1	-0.8	18.0	20.7	17.0	12.6	19.3	nt	nt	nt
O=C(Nc1ccc(Cl)cc1)ON=C1CCCC1	-0.5	13.7	63.8*	82.2*	94.5*	42.9*	27.6	-21.4	40.6*
Cc1ccc(C)c(NC(=O)Nn2cnnc2)c1	-0.7	11.6	4.4	4.7	11.1	-6.8	nt	nt	nt
CCC(C)(C)C1CCc2[nH]nc(C(=O)NC3CCCC3)c2C1 (stereo not given)	5.4	11.5	59.2*	38.9	nt	41.7*	34.6*	nt	57.0*
O=C1c2cccc3cc([N+](=O)[O-])cc(c23)C(=O)N1CC1CCCO1 (stereo not given)	29.1	18.2	51.8*	15.2	nt	40.7*	23.4	nt	44.3*
Cc1cc(NC(=O)CN2C(=O)NC3(CCCCC3)C2=O)ccc1N1CCCC1	nt	21.8	11.1	2.0	nt	-9.3	nt	nt	nt
COC(=O)c1ccccc1-n1c(C)nc(=O)c(-c2ccccc2)c1C	-5.0	24.1	0.6	-15.0	7.8	0.1	nt	nt	nt
CC1CCCCC1NC(=O)/C(C#N)=C/c1ccc2c(c1)OCCO2 (stereo not given)	nt	24.5	62.8*	55.4*	25.7	49.8*	53.0*	5.2	62.5*
O/N=C/c1cn(-c2ccccc2)nc1-c1ccc2c(c1)OCCO2	-16.3	35.1	-34.3	40.0	28.6	16.1	nt	-3.0	nt
COc1ccc(-c2cc(-c3ccccc3)nc(SCC(=O)Nc3nccs3)c2C#N)cc1	18.4	17.9	-10.7	-27.7	19.2	14.7	nt	nt	nt
Cc1ccccc1-c1cc(C(=O)Nc2sc(C)c(C)c2C(N)=O)c2ccccc2n1	-12.9	23.7	53.7*	30.9	3.9	42.3*	31.2*	nt	41.9*

Compound activity (PubChem BioAssay)
